Where “and” joins values, the source holds several entries; their conditions need not be identical. Equal values may be shown once. Inconclusive results are not listed. Calls of active or inactive are those of the source. Unless noted, calls come from the whole dose curve; as a rule, active = well fitted curve in the direction sought with a large enough effect; inconclusive = small, poorly fitted or top-dose-only effect, or another doubt; inactive = no such curve, though single readings can be large; an effect the other way counts as inactive or inconclusive.
How the values were obtained:
[1] = S16 Schwann cell PMP22 intronic element beta-lactamase assay (AID 624044; calls by dose curve; note: nearly all actives have a fitted effect of over 15% in size; note: potency is the fitted concentration of half-maximal effect)
Procedure, shortened: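 Rat S16 Schwann cells with beta-Lac driven by a PMP22 intronic element, compound-treated 24 h at 37 °C. LiveBLAzer FRET B/G read: 460 nm normalized to potassium clavulanate vs DMSO; 535 nm FRET as viability; concentration-effect curves classified.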

[2] = target: Glutaminase kidney isoform, mitochondrial (Homo sapiens) (UniProt O94925); assay: qHTS for Inhibitors of Glutaminase (GLS): LOPAC Validation (AID 624146); note: nearly all actives have a fitted effect of over 60% in size; note: potency is the fitted concentration of half-maximal effect
Procedure, shortened: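 Read-out is an Amplex red fluorescence increase coupled through glutamate oxidase and HRP, measured before and after 30 min room-temperature incubation. hKGA is in 45 mM KH2PO4 (pH 8.2) with 0.02% Tween-20; glutamine added as 1mM solution.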

[3] = qHTS of Trypanosoma Brucei Inhibitors: LOPAC Validation (AID 624147); note: 0% is about no effect
Procedure, shortened: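 Quantitative HTS: titrated library compounds versus trypanosomal pyruvate kinase in TEA buffer (pH 7.2) containing KCl, MgCl2, BSA and Tween-20. Reactions were initiated with ADP, 130 uM final. Kinase-Glo Plus luminescence was read after 45 min at RT.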

[4] = target: Glucagon-like peptide 1 receptor (Homo sapiens) (UniProt P43220); assay: qHTS of GLP-1 Receptor Agonists: LOPAC Validation (AID 624148);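 note: luminescence from a luciferase reporter switched on by cAMP; 0% is about no effect; higher luminescence signal means agonism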
Procedure, shortened: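 Agonism scored as increased luciferase luminescence driven by cAMP in HEK293 clones carrying GLP-1R. Cells settled 12 hours, received compound for 4-6 hr at 37 deg C, 5% CO2, and were read after 12 min detection reagent at RT.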

[5] = qHTS of Nrf2 Activators: LOPAC Validation (AID 624149); note: 0% is about no effect
Procedure, shortened: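 Luminescence read-out of ARE-luciferase activation: AREc32_Fluc cells treated with compounds for 24 hr at 37 deg C, then lysed with Steady-Glo for 30 min at room temperature before reading.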

[6] = HTS Assay for Allosteric Antagonists of the Human D2 Dopamine Receptor: Hit Validation in HTRF (AID 624455);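 note: stable D1 dopamine receptor cell line scored for blocking the D1 response; % is set by controls: 0 for no effect and ±100 for the full control effect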
Procedure, shortened: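 First, antagonism was screened by calcium flux in a force-coupled, inducible Hek293 Trex D2 line challenged with EC80 dopamine. Hits then went into an HTRF assay in cells stably expressing D1, testing inhibition of the D1 response.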

[7] = Cytotoxicity counterscreen for NFkB agonists and antagonists (AID 624476);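 note: cells exposed to compound for 48 hours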; note: potency is the fitted concentration of half-maximal effect
[8] = qHTS Assay for Identification of Small Molecule Agonists for NFkB Signaling Pathway. (AID 624478);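 note: compounds tested together with TNF alpha at its EC50 of 10 pM; 0% is about no effect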
Procedure, shortened: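 ME-180 cervical carcinoma, stable NFkB-RE beta-lactamase reporter; 1000 cells/well, overnight attachment; cpd + TNF alpha 10 pM final, 5 h 37 C; LiveBLAzer 2 h RT; FRET 460/530 nm, ex 405 nm.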

[9] = qHTS Assay for Identification of Small Molecule Antagonists for NFkB Signaling Pathway. (AID 624479; calls by dose curve;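 note: pathway stimulated with TNF alpha; potency is the fitted concentration of half-maximal effect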)
[10] = Cell Proliferation Assay against the TMD8 Cell Line (AID 651645); details: TMD8 DLBCL cell line proliferation/viability; at 46.1 µM (top of the series) unless noted;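 note: cells exposed to compound for 48 h before reading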
Procedure, shortened: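 Viability by CellTiter-Glo after 48 h compound exposure of 500 log-phase TMD8 cells per well (RPMI, 5% FBS). Percent activity scaled between DMSO (100%) and 9.2 uM final bortezomib (0%).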

[11] = Cell Proliferation Assay against the HBL1 Cell Line (AID 651646); details: HBL1 DLBCL cells; at 46.1 µM (top of the series) unless noted;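 note: cells exposed to compound for 48 h before reading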
Procedure, shortened: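 Luminescent ATP read-out (CellTiter-Glo) after 48 h compound exposure of HBL1 cells at 37 °C; percent activity was scaled between DMSO as 100% and 9.2 uM bortezomib (final) as 0%.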

[12] = qHTS assay for small molecule disruptors of the mitochondrial membrane potential - 1 hr assay (AID 651754; calls by dose curve; note: potency is the fitted concentration of half-maximal effect; nearly all actives have a fitted effect of over 35% in size)
Procedure, shortened: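 HepG2, 2,000 cells/well, overnight attachment; cpd or DMSO 1 hr, 37C/5% CO2; Mito-MPS dye 30 min, 37C; fluorescence monomer (490/535) and aggregate (540/590).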

[13] = qHTS assay for small molecule disruptors of the mitochondrial membrane potential - 5 hr assay (AID 651755; calls by dose curve; note: nearly all actives have a fitted effect of over 40% in size; note: potency is the fitted concentration of half-maximal effect)
Procedure, shortened: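 HepG2, 2,000 cells/well, overnight attach; cpd or DMSO 5 hr, 37C/5% CO2; Mito-MPS 30 min 37C; fluor 490/535 + 540/590 nm.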

[14] = qHTS assay for small molecule agonists of the antioxidant response element (ARE) signaling pathway (AID 651741; active = well fitted activation curve with a large enough effect in the signal ratio; the % refers to the signal ratio; note: potency is the fitted concentration of half-maximal effect; for activation: % of control where 0% means no effect)
Procedure, shortened: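 Quantitative HTS in HepG2 cells stably expressing an ARE-beta-lactamase reporter; 16 h compound exposure at 37 C, followed by 2 h room-temperature incubation with LiveBLAzer B/G FRET substrate and fluorescence measurement.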

[15] = qHTS assay for small molecule activators of the p53 signaling pathway (AID 651743; active = well fitted activation curve with a large enough effect in the signal ratio, not every such curve was filed as active; the % refers to the signal ratio; note: % of control where 0% means no effect); details: HCT-116 p53RE-bla, beta-lactamase FRET ratio, 16 h; stronger effect = higher value
Procedure, shortened: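 Read-out is fluorescence intensity from the LiveBLAzer B/G FRET substrate, added for 2 hours at room temperature after HCT-116 p53RE-bla cells had been incubated with compounds for 16 hours at 37 C.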

[16] = qHTS assay for small molecule activators of the nuclear factor-kappa B (NF-kB) signaling pathway (AID 651749; active = well fitted activation curve with a large enough effect in the signal ratio; the % refers to the signal ratio; note: % of control where 0% means no effect); details: NF-kB-bla ME-180 cells, beta-lactamase FRET ratio, 16 h; stronger effect = higher value
Procedure, shortened: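 Readout: beta-lactamase reporter driven by an NF-kB response element, detected fluorescently as loss of FRET. Cells were the ME-180 line, treated 16 hr at 37C with pin-transferred compound.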

[17] = target: Tumor necrosis factor (Homo sapiens) (UniProt P01375); assay: qHTS assay to identify small molecules that stimulate Tumor Necrosis Factor-alpha (TNF-alpha) secretion (AID 651757; active = well fitted curve in the direction sought with a large enough effect in the signal ratio; the % refers to the signal ratio; note: 0% is about no effect)
Procedure, shortened: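 Read-out is HTRF, a TR-FRET sandwich of cryptate- and XL665-labeled anti-TNF-alpha antibodies detecting cytokine secreted by THP-1 cells. Cells had been incubated with test compounds at 37 C for 17 hrs beforehand.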

[18] = qHTS assay to identify small molecules that stimulate interleukin-8 (IL-8) secretion (AID 651758; active = well fitted activation curve with a large enough effect in the signal ratio; the % refers to the signal ratio; note: 0% is about no effect)
Procedure, shortened: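 Secreted IL-8 measured by TR-FRET sandwich (cryptate and XL665 antibodies) from THP-1 cells exposed to compound overnight (16 hrs, 37 C).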

Glucagon-like peptide 1 receptor (Homo sapiens), sequence (P43220 whole entry, looked up): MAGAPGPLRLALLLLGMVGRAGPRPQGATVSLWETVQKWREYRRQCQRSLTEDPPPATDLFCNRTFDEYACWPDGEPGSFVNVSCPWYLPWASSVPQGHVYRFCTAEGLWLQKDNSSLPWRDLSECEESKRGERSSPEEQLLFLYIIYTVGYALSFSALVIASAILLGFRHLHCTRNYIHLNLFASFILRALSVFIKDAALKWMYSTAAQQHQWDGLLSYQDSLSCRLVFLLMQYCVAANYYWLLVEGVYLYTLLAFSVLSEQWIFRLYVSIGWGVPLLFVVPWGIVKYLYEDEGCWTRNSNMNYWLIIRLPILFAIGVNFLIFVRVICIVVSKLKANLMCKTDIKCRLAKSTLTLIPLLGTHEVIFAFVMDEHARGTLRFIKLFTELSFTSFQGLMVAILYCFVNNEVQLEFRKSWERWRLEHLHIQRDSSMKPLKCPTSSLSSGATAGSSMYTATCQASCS
Tumor necrosis factor (Homo sapiens), sequence (P01375 whole entry, looked up): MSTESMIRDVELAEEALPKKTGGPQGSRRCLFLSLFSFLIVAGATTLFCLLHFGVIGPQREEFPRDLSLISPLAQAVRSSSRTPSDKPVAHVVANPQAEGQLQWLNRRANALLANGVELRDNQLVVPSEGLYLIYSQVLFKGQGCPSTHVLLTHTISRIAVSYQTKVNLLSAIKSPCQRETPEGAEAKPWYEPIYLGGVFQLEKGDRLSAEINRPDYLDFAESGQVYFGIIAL
Glutaminase kidney isoform, mitochondrial (Homo sapiens), sequence (O94925 whole entry, looked up, canonical isoform): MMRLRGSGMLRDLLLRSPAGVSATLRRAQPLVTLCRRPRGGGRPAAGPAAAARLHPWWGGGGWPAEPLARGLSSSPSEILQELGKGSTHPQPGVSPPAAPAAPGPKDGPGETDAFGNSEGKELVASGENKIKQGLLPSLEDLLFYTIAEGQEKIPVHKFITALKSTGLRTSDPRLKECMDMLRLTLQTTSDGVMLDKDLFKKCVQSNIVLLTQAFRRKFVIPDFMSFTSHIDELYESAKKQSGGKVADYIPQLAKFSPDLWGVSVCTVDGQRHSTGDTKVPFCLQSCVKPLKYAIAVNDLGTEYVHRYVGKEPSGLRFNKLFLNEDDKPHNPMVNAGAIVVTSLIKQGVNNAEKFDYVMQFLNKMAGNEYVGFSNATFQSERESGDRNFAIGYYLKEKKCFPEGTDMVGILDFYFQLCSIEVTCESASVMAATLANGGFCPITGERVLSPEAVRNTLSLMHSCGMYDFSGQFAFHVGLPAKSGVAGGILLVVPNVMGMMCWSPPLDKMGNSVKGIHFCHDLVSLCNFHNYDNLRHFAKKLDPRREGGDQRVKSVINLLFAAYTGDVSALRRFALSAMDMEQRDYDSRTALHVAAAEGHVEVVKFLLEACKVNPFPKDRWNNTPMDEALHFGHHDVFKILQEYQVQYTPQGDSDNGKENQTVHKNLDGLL

CCCCCN(C)CCC(O)(P(=O)(O)O)P(=O)(O)O
inactive: Potency [1] | Potency [2] | outcome [3] | outcome [4] | outcome [5] | outcome [6]

CC1=C(/C=C/C(C)=C/C=C/C(C)=C/C(=O)Nc2ccc(O)cc2)C(C)(C)CCC1
0.102%: viability, percent of control [11]
active: Potency [1] 11.2 µM | Potency [2] 12.6 µM | Potency [7] 20.9 µM | Potency [9] 21.1 µM | Potency [12] 15 µM | Potency [13] 18.8 µM
inactive: outcome [3] | outcome [4] | outcome [5] | outcome [6] | outcome [8]
7.34%: viability (% of control) [10]

CC(=O)N[C@@H](CS)C(=O)O
inactive: Potency [2] | outcome [3] | outcome [4] | outcome [5] | outcome [6] | Potency [14] | activation [15] 0.943%

CC1(C)O[C@H]2C[C@@H]3[C@H]4CCC5=CC(=O)C=C[C@]5(C)[C@@]4(F)[C@@H](O)C[C@]3(C)[C@]2(C(=O)CO)O1
inactive: Potency [1]

COc1cc2ncnc(Nc3ccc(F)c(Cl)c3)c2cc1OCCCN1CCOCC1
50.3%: viability (% of control) [10]
40.3%: viability, percent of control [11]
inactive: Potency [1] | Potency [7] | outcome [8]

C[N+](C)(C)CCCCCC[N+](C)(C)C
inactive: Potency [2] | outcome [3] | outcome [4] | outcome [5] | outcome [6]

Cc1cccc(C)c1OCC(C)N (stereo not drawn)
inactive: Potency [2] | outcome [3] | outcome [4] | outcome [5] | outcome [6]

CCN1CCC[C@H]1CNC(=O)c1cc(S(N)(=O)=O)ccc1OC
inactive: Potency [2] | outcome [3] | outcome [4] | outcome [5] | outcome [6]

CC(=O)CCCCn1c(=O)c2c(ncn2C)n(C)c1=O
inactive: Potency [2] | outcome [3] | outcome [4] | outcome [5]

Clc1ccc(Cn2c(CN3CCCC3)nc3ccccc32)cc1
inactive: Potency [1] | Potency [2] | outcome [3] | outcome [4] | outcome [5] | outcome [6]

CCN(CC)CCOC(=O)c1ccc(N)cc1
inactive: Potency [2] | outcome [3] | outcome [4] | outcome [5] | outcome [6]

O=c1c(-c2ccc(O)cc2)coc2cc(O)ccc12
active: Potency [14] 27.3 µM and 42.2 µM | Potency [12] 18.8 µM | Potency [13] 21.1 µM
inactive: Potency [2] | outcome [3] | outcome [4] | outcome [5] | outcome [6] | activation [15] -1.55% and 1.43% | activation [16] -0.613% and -0.223% | outcome [17]

COC(=O)[C@@H]1[C@H]2C[C@H]3c4[nH]c5ccccc5c4CCN3C[C@@H]2CC[C@@H]1O
inactive: Potency [2] | outcome [3] | outcome [4] | outcome [5] | outcome [6]

CCOC(=O)O[C@]1(C(=O)OCCl)CC[C@@H]2[C@H]3CCC4=CC(=O)C=C[C@]4(C)[C@@H]3[C@@H](O)C[C@@]21C
inactive: Potency [1]

O=c1[nH]cnc2c1ncn2[C@H]1CC[C@@H](CO)O1
inactive: Potency [1] | Potency [14] | Potency [13] | outcome [17] | outcome [18]

O=C(NCCN1CCOCC1)c1ccc(Cl)cc1
inactive: Potency [2] | outcome [3] | outcome [4] | outcome [5] | outcome [6]

COc1ccccc1N1CCN(CCCNc2cc(=O)n(C)c(=O)n2C)CC1
inactive: Potency [2] | outcome [3] | outcome [4] | outcome [5] | outcome [6]

CCCNC(=O)NS(=O)(=O)c1ccc(Cl)cc1
inactive: Potency [2] | outcome [3] | outcome [4] | outcome [5] | outcome [6] | Potency [14] | activation [15] -1.07% and -0.555% | activation [16] -1.46% and -0.938% | outcome [17]

O=C1NCC2(CCN(CCc3ccccc3)CC2)O1
inactive: Potency [1] | outcome [3] | outcome [4] | outcome [5] | outcome [6]

COCCCCC(=NOCCN)c1ccc(C(F)(F)F)cc1
inactive: Potency [1]

CC(=O)c1ccc(S(=O)(=O)NC(=O)NC2CCCCC2)cc1
inactive: Potency [2] | outcome [3] | outcome [4] | outcome [5] | outcome [6] | Potency [14] | activation [15] -2.83% and -1.75% | activation [16] -0.811% and -1.71% | outcome [17]

From PubChem BioAssay (NCATS)
